# Data from PubChem BioAssay (Tox21).
# Results filed as inconclusive are left out. A call without a number means that no potency is given here. Active and inactive are the calls of the source. Unless noted, calls come from the whole dose curve; as a rule, active = well fitted curve in the direction sought with a large enough effect in the repeat runs; inconclusive = weak or mixed curves; inactive = no such curve, though single readings can be large; an effect the other way counts as inactive or inconclusive. Non-standard residues stand in square brackets, D forms with d. Residues, ends and D or L forms follow the SMILES beside them. *: point of attachment. Sta = CC(C)C[C@H](N)[C@@H](O)CC(=O)O; Isovaleryl = CC(C)CC(=O)*
# Tests used:
# [1] = molecular target: Aryl hydrocarbon receptor (Homo sapiens) (UniProt P35869); assay: qHTS assay to identify small molecule that activate the aryl hydrocarbon receptor (AhR) signaling pathway (AID 743085); note: nearly all actives have a fitted effect of over 15% in size; note: potency is the fitted concentration of half-maximal effect;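 for activation: HG2L7.5c1 human HepG2 liver cells with stably integrated DRE-driven firefly reporter; series mostly up to about 70 µM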
# Outline: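 24 h compound exposure, 37C, HepG2-derived HG2L7.5c1 cells with DRE-responsive luciferase. Readouts: fluorescence viability, then luminescence at room temperature after 30 min.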
# [2] = qHTS assay to identify small molecule that activate the aryl hydrocarbon receptor (AhR) signaling pathway - cell viability counter screen (AID 743086);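 note: HepG2 liver cells carrying the AhR DRE luciferase reporter; series mostly up to about 70 µM; nearly all actives have a fitted effect of over 45% in size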
# Outline: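 HepG2-AhR-luc (HG2L7.5c1) cells, 4000/well, treated 24 h at 37 C with compound; viability measured as CellTiter-Fluor fluorescence after 30 min in the same wells as the luciferase read.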
# [3] = molecular target: Peroxisome proliferator-activated receptor gamma (Homo sapiens) (UniProt P37231); assay: qHTS assay to identify small molecule agonists of the peroxisome proliferator-activated receptor gamma (PPARg) signaling pathway (AID 743094; active = well fitted activation curve with a large enough effect in the signal ratio in the repeat runs, not every such curve was filed as active; the % refers to the signal ratio)
# Outline: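 HEK293H PPARg-bla cells, 5 h settle at 37C/5% CO2; compound (DMSO) 17 h, 37C; B/G FRET substrate 1 h RT; fluorescence intensity read-out. qHTS format.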
# [4] = molecular target: Peroxisome proliferator-activated receptor gamma (Homo sapiens) (UniProt P37231); assay: qHTS assay to identify small molecule antagonists of the peroxisome proliferator-activated receptor gamma (PPARg) signaling pathway (AID 743191; calls by dose curve; note: series mostly up to about 63 µM; nearly all actives have a fitted effect of over 30% in size)
# Outline: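 GeneBLAzer PPARg UAS-bla HEK293H cells, 5 h post-plating, exposed to compounds 17 h at 37C. LiveBLAzer B/G FRET substrate added for 1 h at room temperature; beta-lactamase reporter read by fluorescence intensity.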
# [5] = qHTS assay to identify small molecule antagonists of the peroxisome proliferator-activated receptor gamma (PPARg) signaling pathway - cell viability counter screen (AID 743194); note: nearly all actives have a fitted effect of over 55% in size
# Outline: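 Cytotoxicity counter screen in PPARg-bla HEK293H cells, same wells as reporter assay. Compounds plus 50 nM rosiglitazone (final) for 17 h at 37 C, then viability read by CellTiter-Glo luminescence.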
# [6] = qHTS assay for small molecule agonists of the antioxidant response element (ARE) signaling pathway (AID 743202; active = well fitted activation curve with a large enough effect in the signal ratio in the repeat runs, not every such curve was filed as active; the % refers to the signal ratio; note: potency is the fitted concentration of half-maximal effect)
# Outline: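 HepG2 ARE-bla reporter line, 2,000 cells/well; 5 h preincubation 37 C/5% CO2; compound (DMSO) 16 h 37 C; B/G FRET substrate 2 h RT; fluorescence intensity.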
# [7] = qHTS assay for small molecule agonists of the antioxidant response element (ARE) signaling pathway - cell viability counter screen (AID 743203; calls by dose curve; note: nearly all actives have a fitted effect of over 55% in size)
# Outline: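 Luminescence read-out (CellTiter-Glo, 30 min at room temperature) measured cell viability in the same wells as the ARE beta-lactamase reporter. HepG2 ARE-bla cells were treated with compounds for 16 hrs at 37C/5% CO2.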
# [8] = qHTS assay for small molecule activators of the heat shock response signaling pathway - cell viability counter screen (AID 743209); note: nearly all actives have a fitted effect of over 50% in size
# Outline: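 HSE-bla HeLa; 1500 cells/well; overnight 37 C, 5% CO2; compound 5 h 37 C; LiveBLAzer B/G substrate 2.5 h RT; CellTiter-Glo 30 min RT; luminescence.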
# [9] = qHTS assay for small molecule activators of the heat shock response signaling pathway (AID 743210; active = well fitted activation curve with a large enough effect in the signal ratio in the repeat runs, with a control signal flat, not every such curve was filed as active; the % refers to the signal ratio;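 note: HeLa cells with beta-lactamase reporter driven by heat shock elements; series mostly up to about 63 µM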)
# Outline: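 Beta-lactamase reporter read-out: FRET substrate fluorescence after 2.5 h at RT, following 5 h compound treatment at 37 C of HeLa cells carrying HSE-driven bla reporter; quantitative HTS format.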
# [10] = qHTS assay to identify small molecule agonists of the peroxisome proliferator-activated receptor delta (PPARd) signaling pathway - cell viability counter screen (AID 743211); note: nearly all actives have a fitted effect of over 55% in size
# Outline: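 Luminescent ATP viability assay (CellTiter-Glo, 30 min RT) in UAS-bla HEK293H cells carrying the PPAR delta reporter construct, 3000 cells/well, after a 17 h compound treatment at 37 C.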
# [11] = qHTS assay to identify small molecule antagonists of the peroxisome proliferator-activated receptor delta (PPARd) signaling pathway - cell viability counter screen (AID 743213); note: nearly all actives have a fitted effect of over 50% in size
# Outline: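 PPARd-bla HEK293H cells (3000/well) got compound plus 300 nM L165041 agonist for 17 h at 37 C. Viability in the same wells came from CellTiter-Glo luminescence after 30 min at room temperature.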
# [12] = qHTS assay to identify small molecule agonists of the farnesoid-X-receptor (FXR) signaling pathway - cell viability counter screen (AID 743218); note: nearly all actives have a fitted effect of over 45% in size
# Outline: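 Luminescence from CellTiter-Glo, read after 30 min at RT, reports viability of GeneBLAzer FXR-UAS-bla HEK 293T cells treated 16 h with compounds in the wells used for the beta-lactamase reporter.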
# [13] = qHTS assay to identify small molecule antagonists of the farnesoid-X-receptor (FXR) signaling pathway - cell viability counter screen (AID 743221; active = well fitted cell-killing curve with a large enough effect in the repeat runs, not every such curve was filed as active; note: nearly all actives have a fitted effect of over 50% in size)
# Outline: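 In GeneBLAzer FXR-UAS-bla HEK 293T cells stimulated with 50 uM chenodeoxycholic acid (final), compounds acted for 16 h at 37 C. Viability was assessed afterwards by CellTiter-Glo luminescence.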
# [14] = molecular target: Vitamin D3 receptor (Homo sapiens) (UniProt P11473); assay: qHTS assay to identify small molecule agonists of the vitamin D receptor (VDR) signaling pathway (AID 743222; calls by dose curve)
# Outline: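 Beta-lactamase reporter readout (LiveBLAzer B/G FRET, 2 h RT) in VDR-bla cells after 16 h compound treatment at 37C, 5% CO2; cells pre-incubated 4 h before pin transfer of DMSO solutions.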
# [15] = qHTS assay to identify small molecule agonists of the vitamin D receptor (VDR) signaling pathway - cell viability counter screen (AID 743224); note: series mostly up to about 63 µM; nearly all actives have a fitted effect of over 50% in size
# Outline: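 Cytotoxicity counter screen: VDR-bla cells, 16 h compound exposure at 37C, 5% CO2; CellTiter-Glo luminescence, 30 min RT, same wells as bla read.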
# [16] = molecular target: Bile acid receptor (Homo sapiens) (UniProt Q96RI1); assay: qHTS assay to identify small molecule antagonists of the farnesoid-X-receptor (FXR) signaling pathway (AID 743217; active = well fitted inhibition curve with a large enough effect in the signal ratio in the repeat runs, not every such curve was filed as active; the % refers to the signal ratio)
# Outline: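 Read-out: beta-lactamase FRET fluorescence (LiveBLAzer B/G substrate, 2 h, room temperature) in GeneBLAzer FXR-UAS-bla HEK 293T cells. Compounds were co-dosed with 50 uM chenodeoxycholic acid (final) and incubated 16 h at 37 °C.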
# [17] = molecular target: Bile acid receptor (Homo sapiens) (UniProt Q96RI1); assay: qHTS assay to identify small molecule agonists of the farnesoid-X-receptor (FXR) signaling pathway (AID 743220; active = well fitted activation curve with a large enough effect in the signal ratio in the repeat runs, not every such curve was filed as active; the % refers to the signal ratio)
# Outline: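 FXR-UAS-bla HEK 293T cells carrying a UAS-driven beta-lactamase reporter were plated for 5 h at 37C/5% CO2, then exposed to DMSO-dissolved Tox21 10K compounds for 16 h at 37C. A LiveBLAzer B/G FRET substrate was loaded for 2 h at room temperature before fluorescence reading.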
# [18] = molecular target: Peroxisome proliferator-activated receptor delta (Homo sapiens) (UniProt Q03181); assay: qHTS assay to identify small molecule antagonists of the peroxisome proliferator-activated receptor delta (PPARd) signaling pathway (AID 743215; active = well fitted inhibition curve with a large enough effect in the signal ratio in the repeat runs, not every such curve was filed as active; the % refers to the signal ratio;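 note: cells stimulated with agonist L165041 at 300 nM final during compound exposure; series mostly up to about 62 µM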)
# Outline: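 HEK293H GeneBLAzer PPARd UAS-bla reporter cells; cpd + L165041 300 nM final, 17 h 37 C; LiveBLAzer B/G FRET substrate 2 h RT; fluorescence intensity read-out. Antagonist mode.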
# [19] = molecular target: Vitamin D3 receptor (Homo sapiens) (UniProt P11473); assay: qHTS assay to identify small molecule antagonists of the vitamin D receptor (VDR) signaling pathway (AID 743223; active = well fitted inhibition curve with a large enough effect in the signal ratio in the repeat runs, not every such curve was filed as active; the % refers to the signal ratio)
# Outline: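 Agonist 1alpha,25-dihydroxyvitamin D3 (3 nM in well) was added with each compound to VDR-bla cells preincubated 4 h. Cells stood 16 h at 37C, then FRET substrate 2 h at room temperature; fluorescence intensity recorded.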
# [20] = molecular target: Peroxisome proliferator-activated receptor delta (Homo sapiens) (UniProt Q03181); assay: qHTS assay to identify small molecule agonists of the peroxisome proliferator-activated receptor delta (PPARd) signaling pathway (AID 743212; calls by dose curve)
# Outline: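 Read-out: beta-lactamase FRET fluorescence after 2 h room-temperature incubation with LiveBLAzer B/G substrate. Cells were HEK293H carrying a UAS-bla reporter for PPARd, treated at 37 C with DMSO-dissolved compounds.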
# Peroxisome proliferator-activated receptor gamma (Homo sapiens), sequence (P37231 whole entry, looked up): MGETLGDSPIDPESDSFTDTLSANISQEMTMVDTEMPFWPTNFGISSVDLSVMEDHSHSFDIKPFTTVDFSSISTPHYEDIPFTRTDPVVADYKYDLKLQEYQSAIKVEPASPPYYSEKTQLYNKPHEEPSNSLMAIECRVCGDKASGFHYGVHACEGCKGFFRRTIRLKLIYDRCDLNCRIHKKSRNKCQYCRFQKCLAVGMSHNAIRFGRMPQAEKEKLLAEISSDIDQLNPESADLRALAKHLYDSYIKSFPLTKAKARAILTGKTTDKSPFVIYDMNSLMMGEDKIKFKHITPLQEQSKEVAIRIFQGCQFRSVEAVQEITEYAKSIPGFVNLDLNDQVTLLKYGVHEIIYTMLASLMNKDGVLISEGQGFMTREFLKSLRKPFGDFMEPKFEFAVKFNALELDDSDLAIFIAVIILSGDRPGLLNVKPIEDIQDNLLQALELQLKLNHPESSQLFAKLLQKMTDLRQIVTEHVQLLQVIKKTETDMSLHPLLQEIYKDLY
# Peroxisome proliferator-activated receptor delta (Homo sapiens), sequence (Q03181 whole entry, looked up): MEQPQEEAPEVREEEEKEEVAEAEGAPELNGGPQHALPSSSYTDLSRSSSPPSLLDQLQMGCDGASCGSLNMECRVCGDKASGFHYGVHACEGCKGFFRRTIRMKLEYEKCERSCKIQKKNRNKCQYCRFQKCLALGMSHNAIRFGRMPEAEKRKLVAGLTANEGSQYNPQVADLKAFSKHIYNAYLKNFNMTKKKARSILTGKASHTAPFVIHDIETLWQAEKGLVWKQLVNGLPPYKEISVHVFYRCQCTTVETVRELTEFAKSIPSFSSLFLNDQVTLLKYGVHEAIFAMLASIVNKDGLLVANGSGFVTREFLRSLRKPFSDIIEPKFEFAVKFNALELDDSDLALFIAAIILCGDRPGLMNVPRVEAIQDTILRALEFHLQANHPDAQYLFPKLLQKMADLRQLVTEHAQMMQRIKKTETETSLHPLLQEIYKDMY
# Aryl hydrocarbon receptor (Homo sapiens), sequence (P35869 whole entry, looked up): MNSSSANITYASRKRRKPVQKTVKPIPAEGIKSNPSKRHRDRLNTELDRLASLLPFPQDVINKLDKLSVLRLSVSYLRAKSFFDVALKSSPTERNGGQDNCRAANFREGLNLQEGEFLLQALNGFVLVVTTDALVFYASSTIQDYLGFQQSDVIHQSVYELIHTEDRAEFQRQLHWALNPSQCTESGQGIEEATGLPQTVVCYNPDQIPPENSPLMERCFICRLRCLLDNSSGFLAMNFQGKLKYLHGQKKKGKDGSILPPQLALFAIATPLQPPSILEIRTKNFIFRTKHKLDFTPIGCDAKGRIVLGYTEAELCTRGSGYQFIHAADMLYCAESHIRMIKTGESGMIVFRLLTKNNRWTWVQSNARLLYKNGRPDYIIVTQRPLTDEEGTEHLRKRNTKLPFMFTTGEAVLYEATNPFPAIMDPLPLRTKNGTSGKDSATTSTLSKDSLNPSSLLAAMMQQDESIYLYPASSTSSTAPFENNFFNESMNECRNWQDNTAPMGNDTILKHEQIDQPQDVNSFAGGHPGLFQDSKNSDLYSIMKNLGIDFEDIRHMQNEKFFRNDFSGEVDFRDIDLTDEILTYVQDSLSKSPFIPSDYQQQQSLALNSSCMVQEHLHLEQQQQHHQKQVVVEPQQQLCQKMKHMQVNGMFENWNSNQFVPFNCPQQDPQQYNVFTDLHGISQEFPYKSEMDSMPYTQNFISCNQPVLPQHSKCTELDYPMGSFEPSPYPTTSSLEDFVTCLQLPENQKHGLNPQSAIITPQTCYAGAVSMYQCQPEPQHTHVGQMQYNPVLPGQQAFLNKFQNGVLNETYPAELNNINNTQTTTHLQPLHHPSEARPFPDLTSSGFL
# Bile acid receptor (Homo sapiens), sequence (Q96RI1 whole entry, looked up): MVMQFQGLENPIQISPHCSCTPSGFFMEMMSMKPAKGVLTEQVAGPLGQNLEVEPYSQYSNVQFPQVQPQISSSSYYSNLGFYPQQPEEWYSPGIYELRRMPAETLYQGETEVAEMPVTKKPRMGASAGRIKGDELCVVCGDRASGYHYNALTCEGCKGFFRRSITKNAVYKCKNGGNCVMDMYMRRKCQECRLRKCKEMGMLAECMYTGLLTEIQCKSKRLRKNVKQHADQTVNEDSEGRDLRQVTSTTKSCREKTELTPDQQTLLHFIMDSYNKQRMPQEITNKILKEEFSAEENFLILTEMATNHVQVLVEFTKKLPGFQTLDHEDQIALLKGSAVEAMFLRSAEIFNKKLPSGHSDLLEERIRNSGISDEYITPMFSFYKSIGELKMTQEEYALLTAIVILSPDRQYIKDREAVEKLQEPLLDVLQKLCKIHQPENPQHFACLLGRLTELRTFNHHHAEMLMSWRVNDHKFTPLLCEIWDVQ
# Vitamin D3 receptor (Homo sapiens), sequence (P11473 whole entry, looked up): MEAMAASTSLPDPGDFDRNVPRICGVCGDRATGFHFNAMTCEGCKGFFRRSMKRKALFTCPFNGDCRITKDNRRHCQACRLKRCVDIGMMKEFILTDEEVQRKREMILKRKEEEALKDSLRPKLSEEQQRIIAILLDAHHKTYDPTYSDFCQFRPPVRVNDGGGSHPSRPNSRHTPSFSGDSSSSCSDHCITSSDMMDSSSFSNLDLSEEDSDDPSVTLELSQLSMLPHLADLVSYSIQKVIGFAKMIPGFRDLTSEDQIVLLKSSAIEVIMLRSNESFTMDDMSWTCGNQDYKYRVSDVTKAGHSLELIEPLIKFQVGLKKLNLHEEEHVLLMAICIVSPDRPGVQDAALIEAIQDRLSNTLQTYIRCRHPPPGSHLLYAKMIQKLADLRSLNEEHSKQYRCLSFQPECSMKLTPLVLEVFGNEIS
Compound,Potency [1],outcome [2],outcome [3],outcome [4],outcome [5],Potency [6],outcome [7],Potency [8],outcome [9],outcome [10],outcome [11],outcome [12],outcome [13],outcome [14],outcome [15],outcome [16],outcome [17],outcome [18],outcome [19],outcome [20]
N=C(N)S(=O)O,inactive,inactive,inactive,inactive,inactive,inactive,inactive,inactive,inactive,inactive,inactive,inactive,inactive,inactive,inactive,–,–,–,–,–
COCCCOc1cc(C[C@@H](C[C@H](N)[C@@H](O)C[C@H](C(=O)NCC(C)(C)C(N)=O)C(C)C)C(C)C)ccc1OC,inactive,inactive,inactive,inactive,inactive,inactive,inactive,inactive,–,inactive,inactive,inactive,inactive,–,–,–,–,–,–,–
Cc1ccc2cccnc2c1,inactive,inactive,inactive,inactive,inactive,inactive,inactive,inactive,inactive,–,inactive,inactive,inactive,inactive,inactive,inactive,inactive,–,–,–
NCC1CCC(C(=O)Oc2ccc(CCC(=O)O)cc2)CC1 (centres undefined),inactive,inactive,inactive,inactive,inactive,inactive,inactive,inactive,inactive,inactive,inactive,inactive,inactive,inactive,inactive,inactive,inactive,inactive,inactive,–
CC/C=C\CCOC(=O)c1ccccc1,inactive,inactive,inactive,inactive,inactive,inactive,inactive,–,inactive,inactive,inactive,inactive,–,–,inactive,inactive,inactive,inactive,inactive,inactive
CCCCN(CCCC)CCCCCCN(CCCC)CCCC,inactive,inactive,inactive,inactive,inactive,inactive,inactive,inactive,inactive,–,inactive,inactive,inactive,–,–,–,–,inactive,–,inactive
C=C(C)C(=O)OCCCC,inactive,inactive,inactive,inactive,inactive,inactive,inactive,inactive,inactive,inactive,inactive,inactive,–,–,inactive,–,–,inactive,–,inactive
CCCCCC(CC)OC(=O)CCCOc1ccc(Cl)cc1Cl (centres undefined),inactive,inactive,inactive,inactive,inactive,inactive,inactive,inactive,inactive,–,inactive,inactive,inactive,inactive,inactive,–,–,inactive,–,inactive
CC(C)CC(O)Cc1ccccc1 (centres undefined),inactive,inactive,inactive,inactive,inactive,inactive,inactive,inactive,inactive,inactive,inactive,inactive,inactive,inactive,inactive,–,–,inactive,–,inactive
Cc1nc2ccc(Cl)cc2[nH]1,30.6 µM (active),inactive,inactive,inactive,inactive,inactive,inactive,inactive,inactive,–,inactive,inactive,inactive,inactive,inactive,inactive,inactive,–,inactive,–
CC(C)CC(=O)N[C@H](C(=O)N[C@H](C(=O)N[C@@H](CC(C)C)[C@@H](O)CC(=O)N[C@@H](C)C(=O)N[C@@H](CC(C)C)[C@@H](O)CC(=O)O)C(C)C)C(C)C (Isovaleryl-VV[Sta]A[Sta]-OH),inactive,inactive,inactive,inactive,inactive,inactive,inactive,inactive,–,inactive,inactive,inactive,inactive,–,inactive,–,–,inactive,inactive,inactive
CC(C)(C)OC=O,inactive,inactive,inactive,inactive,inactive,inactive,inactive,inactive,inactive,inactive,inactive,inactive,inactive,–,inactive,inactive,inactive,–,–,–
O=CN1CCCCC1,inactive,inactive,inactive,inactive,inactive,inactive,inactive,inactive,inactive,inactive,inactive,inactive,–,inactive,inactive,–,–,inactive,inactive,inactive
OCCC(F)(F)C(F)(F)C(F)(F)C(F)(F)C(F)(F)C(F)(F)F,inactive,inactive,inactive,inactive,inactive,inactive,inactive,inactive,inactive,inactive,inactive,inactive,inactive,–,inactive,inactive,inactive,inactive,–,inactive
CC/C=C\CCCCCCCCCCOC(C)=O,inactive,inactive,inactive,inactive,inactive,inactive,inactive,inactive,inactive,inactive,inactive,inactive,inactive,inactive,inactive,–,–,inactive,inactive,inactive
CN1C(CCl)Nc2cc(Cl)c(S(N)(=O)=O)cc2S1(=O)=O (centres undefined),inactive,inactive,inactive,inactive,inactive,26.6 µM (active),inactive,inactive,–,inactive,inactive,inactive,inactive,inactive,inactive,–,–,inactive,–,inactive
